Source: PubChem (National Center for Advancing Translational Sciences (NCATS))
The list is not random: actives were taken first. Their share in the collection is about 20%.
HCMV inh: blocks human cytomegalovirus replication. hit rate 4.5% among 410,000. HFF cells, HCMV-luciferase reporter, 72 h; active compounds read low. activity change, negative = inhibition, % at 57.5 µM. AID 1259415; in the data active means activity change below about -60%; inconclusive means no clear call, values can overlap the other calls; inactive means above about -39%
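Steps: HFFs plated, 16 h 37C; compounds added; HCMV-luciferase added to MOI 1 PFU/cell; 72 h 37C; OneGlo reagent, 5 min room temperature; luminescence read, normalized to controls.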
Pf growth 96h: P. falciparum growth inhibition at 96 hour, primary screen for plastid delayed-death inhibitors; hit rate 6.9% among 320,000; AID 504834; Potency, µM (top dose mostly 28.7 µM), most hits filed as inhibitors; P. falciparum luciferase reporter growth, 96 h
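P. falciparum expressing integrated firefly luciferase grown in erythrocytes (2% hematocrit, 0.05% parasitemia final) with compounds for 96 hours at 37 C, 5% CO2. Growth inhibition read as loss of luminescence after adding luciferase detection reagent.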
Pf growth 48h: inhibits P. falciparum growth in the first generation, 48 h. hit rate 5.9% among 310,000. AID 504832. Potency, µM (highest dose often 28.7 µM), most hits filed as inhibitors. P. falciparum luciferase growth in erythrocytes, 48 h
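Read-out is firefly luciferase luminescence from an integrated reporter in P. falciparum, so falling signal marks reduced parasite growth. Infected erythrocytes were at 2% hematocrit and 0.1% parasitemia (final) in Albumax-supplemented RPMI 1640.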
Shiga inhibitor: inhibitors of Shiga toxin in Vero cells | AID 2315 | hit rate 9.2% among 290,000 | inhibition, % at 38.7 µM | Vero cells, Shiga toxin protein synthesis inhibition reporter; in the data active means inhibition mostly above about 28%, no sharp cut-off; inactive means mostly below about 43%
CHX counter: counter-screen for Shiga toxin inhibitors: cycloheximide protein synthesis inhibition | cell reporter, cycloheximide protein synthesis inhibition counterscreen | max response, % | hit rate 12% among 300,000 | AID 2314; in the data active means max response mostly above about 13%, no sharp cut-off; inactive means mostly below about 14%; further: read at 38.3 µM for the half of the compounds with a filed dose
Of the large screens only hits and unclear results are named; the others gave an inactive call. Unless noted, the call rests on the fitted dose curve; in most records, active means well fitted inhibition curve with a large enough effect; inconclusive means small, poorly fitted or top-dose-only effect, or another doubt; inactive means no such curve, though single readings can be large or run the other way.

CC(C)C(NS(=O)(=O)c1c(Cl)cccc1Cl)C(=O)OCC(=O)c1c[nH]c2ccccc12 (stereo not given)	Pf growth 96h 4.7µM, Pf growth 48h 4.1µM
CS(=O)(=O)c1nc(S(=O)(=O)c2ccc(Cl)cc2)c(N2CCC(C(N)=O)CC2)s1	HCMV inh inconclusive, Pf growth 96h inconclusive, Pf growth 48h inconclusive
Cc1ccc(N2CCN(S(=O)(=O)c3c(C)nc4scc(C)n4c3=O)CC2)c(C)c1	Pf growth 96h inconclusive
COc1ccccc1CN1CC(C(=O)NCc2ccc(N3CCCC3=O)cc2)CCC1=O (stereo not given)	none
CCOc1cc(CNc2ccccc2)cc(Br)c1OCC(=O)NC(C)(C)C	HCMV inh -97, Pf growth 96h 9.3µM, Pf growth 48h inconclusive
Clc1ccccc1-c1ncc(-c2ccccc2)o1	CHX counter 25.8 (no result: Shiga inhibitor)
COc1ccccc1Cn1ccn(Cc2c(F)cccc2Cl)c(=O)c1=O	none (no result: Pf growth 96h, Pf growth 48h, Shiga inhibitor, CHX counter)
N#Cc1ccc(/C=C\c2nccc3c2[nH]c2ccccc23)cc1	HCMV inh -77, Pf growth 48h 3.3µM
Cc1ccc(C(C(=O)NC2CCCCC2)N(C)Cc2ccccc2)cc1 (stereo not given)	none (no result: Pf growth 96h, Pf growth 48h, Shiga inhibitor, CHX counter)
COc1ccc(NC(=O)C2CCN(S(=O)(=O)c3ccc(N4CCCC4=O)cc3)CC2)c(OC)c1	Pf growth 96h inconclusive, Pf growth 48h inconclusive
Cc1ccc(CNC(=O)CCc2c(C)nn(-c3ccc(N4CCOCC4)nn3)c2C)cc1	Pf growth 96h inconclusive
COC(=O)[C@@H]1[C@@H](CO)[C@@H]2Cn3c(ccc(Br)c3=O)[C@@H]2N1C(=O)Cc1cccnc1	none (no result: Pf growth 96h, Pf growth 48h, Shiga inhibitor, CHX counter)
Cc1ccccc1OCC(O)CO (stereo not given)	none (no result: HCMV inh, Shiga inhibitor, CHX counter)
CN(C)C(=O)c1ccc(NC(=O)CN2C(=O)NC3(CCCc4ccccc43)C2=O)cc1 (stereo not given)	Pf growth 96h inconclusive, Pf growth 48h inconclusive (no result: Shiga inhibitor, CHX counter)
COc1ccc(C(=O)CSc2nccn2C)cc1	Shiga inhibitor 67, CHX counter 29
CCOc1cc(C(=O)N/N=C/c2ccsc2)cc(OCC)c1OCC	none
Cc1ccc(S(=O)(=O)Nc2cccc(-c3ccc(N4CCCCCC4)nn3)c2)cc1	Shiga inhibitor 89, CHX counter 39
Cc1cccc(C)c1OCc1nc2ccccc2c(=O)n1/N=C/c1ccc(OCC(=O)O)cc1	none
CC(=O)NCc1ccc(S(=O)(=O)N/N=C/c2ccc(N(C)C)cc2)cc1	none
O=C(COc1ccc2ccccc2c1)N1CCN(c2ccccc2)CC1	none (no result: Shiga inhibitor, CHX counter)
COc1ccc(Cn2c(-c3ccc(Br)cc3)c[n+]3ccccc23)cc1	HCMV inh -97, Pf growth 96h 0.13µM, Pf growth 48h 0.66µM, Shiga inhibitor 49, CHX counter 57
CC(=O)NC1=NN(C(C)=O)C(c2ccc(F)cc2)S1 (stereo not given)	none
CC(C)[C@H](NC(=O)N1CCn2c1nc1ccccc12)C(=O)NCC1CCCO1 (stereo not given in full)	none
CCOC(=O)c1ccc(NC(=O)COc2ccc(CNC3CCCCC3)cc2OC)cc1	Pf growth 48h 4.7µM
CC(=O)c1cccc(NC(=O)Nc2ccccc2)c1	Shiga inhibitor 62, CHX counter 26
CN(Cc1nc(C(c2ccccc2)c2ccccc2)no1)CC1COCCO1 (stereo not given)	Pf growth 96h inconclusive, CHX counter 14.5
CC1=C(C(=O)N2CCOCC2)CC(CC(=O)NC2CCCC2)C(=O)N1Cc1ccccc1 (stereo not given)	none (no result: Pf growth 96h, Pf growth 48h, Shiga inhibitor, CHX counter)
N#C/C(=C\c1ccc(OC(=O)c2cccs2)cc1)c1nc2ccccc2[nH]1	Pf growth 96h inconclusive, Shiga inhibitor 145, CHX counter 58
O=C(NC1=NCCS1)c1ccc([N+](=O)[O-])cc1Cl	none
CCOc1ccc2nc(N/C(N)=N/C(=S)Nc3ccc(C)c(C)c3)nc(C)c2c1	Pf growth 96h 6.57µM, Pf growth 48h 6.57µM
COc1cccc(NC(=O)C(C)OC(=O)CCCNC(=O)c2ccc(Cl)cc2)c1 (stereo not given)	Shiga inhibitor 100, CHX counter 25
COc1cc2c(c3oc(=O)cc(CC(=O)O)c13)CCC(C)(C)O2	Pf growth 96h 5.2µM, Pf growth 48h inconclusive
CC(C)c1cc(CN2CCN(CCC#N)CC2)cc(C(C)C)c1O	Pf growth 96h inconclusive, Pf growth 48h 2.33µM
CC(C)NC(=O)C1CCN(c2ccc(S(=O)(=O)N3CCOCC3)cc2Cl)CC1	Pf growth 96h inconclusive
CCOC(=O)c1ccc(Nc2nnc(C(C)(C)C)c(=O)[nH]2)cc1	Pf growth 96h inconclusive, Pf growth 48h 5.2µM
O=C(NCc1ccc(F)c(F)c1)C1CCC(=O)N(CC2CCCCC2)C1 (stereo not given)	HCMV inh inconclusive, Pf growth 96h 13.1µM
COc1ccc(CNc2nc3c(S(=O)(=O)c4ccccc4)nnn3c3ccc(Cl)cc23)cc1	none (no result: Pf growth 96h, Pf growth 48h, Shiga inhibitor, CHX counter)
CC(C)Cn1c([N+](=O)[O-])nc2c1c(=O)[nH]c(=O)n2C	HCMV inh -103, Pf growth 96h inconclusive, Pf growth 48h inconclusive
O=C(N/N=C1/CC2C=CCC12)c1ccc(Br)o1 (stereo not given)	Shiga inhibitor 74.7, CHX counter 73.9
Cc1cc(-c2ccccc2)n2ncc(-c3ccccc3)c2n1	HCMV inh -60, Shiga inhibitor 97, CHX counter 47
O=C(CNC(=O)c1ccco1)OCC(=O)c1ccc([N+](=O)[O-])cc1	HCMV inh -64
CC(=O)Oc1cc(C(F)(F)F)ccc1C(=O)O	none (no result: HCMV inh, Shiga inhibitor, CHX counter)
O=C(Nc1ccc(CN2CCCCC2)cc1)c1cc(Br)ccc1Cl	HCMV inh inconclusive, Pf growth 96h inconclusive, Pf growth 48h 12µM
O=C(N/N=C/c1cccc(NC(=O)c2ccc(Cl)cc2)c1)c1cccc(O)c1	Shiga inhibitor 77.3, CHX counter 26.4
CCCCCCCn1ccc(=N)cc1	HCMV inh -91.0, Pf growth 48h 0.928µM (no result: Pf growth 96h)
N#Cc1cncc(C#Cc2ccccc2)c1	HCMV inh inconclusive, Pf growth 96h inconclusive, CHX counter 8.8
O=C(NCCN1CCOCC1)c1ccc2c(c1)N(Cc1ccccc1)C(=O)c1ccccc1S2	HCMV inh active, Pf growth 48h inconclusive
COCCN(C(=O)COc1ccccc1C#N)c1c(N)n(Cc2ccccc2)c(=O)[nH]c1=O	Pf growth 96h inconclusive (no result: Shiga inhibitor, CHX counter)
CC(C)Oc1ccc(C(=O)Nc2nc3ccccc3[nH]2)cc1	HCMV inh -60.3, CHX counter 24.6
O=C(Nc1ccccc1N1CCCC1)C1CCN(S(=O)(=O)c2cccc(C(F)(F)F)c2)CC1	Pf growth 96h 10µM, Pf growth 48h 12µM (no result: Shiga inhibitor, CHX counter)
Cc1cc(Cl)ccc1OCC(=O)NCc1ccncc1	none
Cc1cc(NCCCCO)n2c(nc3ccccc32)c1C#N	Pf growth 48h 10µM
O=C(COC(=O)Cn1cnc2ccccc21)Nc1ccc(F)c(F)c1	none (no result: Pf growth 96h, Pf growth 48h, Shiga inhibitor, CHX counter)
Cc1cc(CNC(=O)CCc2nnc(CCCc3ccccc3)o2)nn1C	Pf growth 96h inconclusive, Shiga inhibitor 33, CHX counter 37
O=C(NCc1ccc(Cl)cc1)c1cc(-c2cccs2)on1	Pf growth 96h inconclusive
Cc1ccc(Nc2ncc3c(n2)CC(C)CC3=O)c(C)c1 (stereo not given)	Shiga inhibitor 97, CHX counter 39
CC(=O)C1CCCN(C(=O)c2ccc3nc(Cc4cccc(Cl)c4)oc3c2)C1 (stereo not given)	Pf growth 48h inconclusive, CHX counter 13
CCN(c1ccccc1)S(=O)(=O)c1cc(C(=O)NCC(c2ccco2)N2CCCCC2)ccc1C (stereo not given)	none (no result: Pf growth 96h, Pf growth 48h, Shiga inhibitor, CHX counter)
CCCCN(C)C(=O)C1CCN(c2ccc(S(=O)(=O)N3CCOCC3)cc2[N+](=O)[O-])CC1	Pf growth 96h 9.3µM, Pf growth 48h inconclusive (no result: Shiga inhibitor, CHX counter)
Cc1c(Cl)ccc2sc(N3CCN(C(=O)CCS(=O)(=O)c4ccc(F)cc4)CC3)nc12	HCMV inh -70 (no result: Pf growth 96h, Pf growth 48h, Shiga inhibitor, CHX counter)
